Inconclusive results are not listed. A number with no mark means an inactive call. Calls of active or inactive are those of the source. Calls come from the whole dose curve; as a rule, active = well fitted inhibition curve with a large enough effect; inconclusive = small, poorly fitted or top-dose-only effect; inactive = flat fitted curve, though single readings scatter.

Chain of Ubiquitin carboxyl-terminal hydrolase 1 (Homo sapiens) (O94782 whole entry, looked up): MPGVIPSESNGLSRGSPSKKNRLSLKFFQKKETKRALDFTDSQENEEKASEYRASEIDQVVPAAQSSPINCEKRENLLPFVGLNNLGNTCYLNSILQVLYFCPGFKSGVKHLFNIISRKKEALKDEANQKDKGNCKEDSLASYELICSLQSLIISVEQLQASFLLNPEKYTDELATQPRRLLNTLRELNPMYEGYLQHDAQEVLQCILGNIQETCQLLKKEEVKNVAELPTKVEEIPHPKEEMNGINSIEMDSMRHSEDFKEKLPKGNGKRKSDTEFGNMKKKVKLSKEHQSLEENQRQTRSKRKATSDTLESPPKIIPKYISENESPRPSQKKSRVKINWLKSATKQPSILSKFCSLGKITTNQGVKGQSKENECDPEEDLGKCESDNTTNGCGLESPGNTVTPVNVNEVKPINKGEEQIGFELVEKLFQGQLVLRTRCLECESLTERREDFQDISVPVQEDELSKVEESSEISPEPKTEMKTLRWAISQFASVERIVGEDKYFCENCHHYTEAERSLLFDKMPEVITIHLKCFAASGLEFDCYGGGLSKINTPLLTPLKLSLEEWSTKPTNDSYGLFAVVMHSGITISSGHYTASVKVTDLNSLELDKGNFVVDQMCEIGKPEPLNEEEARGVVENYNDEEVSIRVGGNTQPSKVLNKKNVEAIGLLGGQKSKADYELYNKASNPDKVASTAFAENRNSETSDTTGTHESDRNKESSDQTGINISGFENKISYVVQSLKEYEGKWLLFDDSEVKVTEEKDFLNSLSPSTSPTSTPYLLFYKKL

For the experiment, the target named is Ubiquitin carboxyl-terminal hydrolase 1 (Homo sapiens) (UniProt O94782). The experiment can be described thus: Inhibitors of USP1/UAF1: SAR in Primary Assay. As to conditions: Recombinant USP1/UAF1, Ub-Rhodamine cleavage fluorescence; series mostly up to 57.1 µM; activity change, negative = inhibition: at the top concentration. An excerpt:
Deubiquitinating enzymes (DUBs) are a class of enzymes that can cleave isopeptide bond formed between the C-terminal carboxylate of ubiquitin and a lysine side-chain amino group on the target protein. Among them, ubiquitin specific proteases (USPs) constitute the largest DUB family. Human USPs are emerging as promising targets for pharmacological intervention because of their connection to a number of human diseases, including prostate, colon and breast cancer (1, 2), pediatric acute lymphoblastic leukemia (3), and familial cylindromatosis (4). The advantage of inhibiting USPs lies in the potential specificity of therapeutic intervention that can lead to better efficacy and reduce nonspecific side effects. In a collaboration between the University of Delaware and the NIH Chemical Genomics Center, a high-throughput screen assay was developed to screen for USP1/UAF1 inhibitors (5). This assay was used to test the analogs that were synthesized based on SAR around the original hit. NIH Chemical Genomics Center [NCGC] NIH Molecular Libraries Probe Centers Network [MLPCN] MLPCN Grant: DA030552-01 Assay Submitter (PI): Zhihao Zhuang, University of Delaware 1. Priolo, C., et al. (2006) The isopeptidase USP2a protects human prostate cancer from apoptosis. Cancer Res 66, 8625-8632 2. Popov, N., et al. (2007) The ubiquitin-specific protease USP28 is required for MYC stability. Nat Cell Biol 9, 765-774 3. De Pitta, C., et al. (2005) A leukemia-enriched cDNA microarray platform identifies new transcripts with relevance to the biology of pediatric acute lymphoblastic leukemia. Haematologica 90, 890-898 4. Kovalenko, A., et al. (2003) The tumour suppressor CYLD negatively regulates NF-kappaB signalling by deubiquitination. Nature 424, 801-805 5. Chen, J., et al. (2011) Selective and cell-active inhibitors of the USP1/ UAF1 deubiquitinase complex reverse cisplatin resistance in non-small cell lung cancer cells. Chem Bio 18(11):1390-400.
3 microliters of reagents (buffer in columns 3 and 4 as negative control and 1nM USP1/UAF1 complex in columns 1, 2, and 5-48) are dispensed into Greiner black solid bottom 1536-well assay plates. Compounds are then transferred via Kalypsys pin tool equipped with 1536-pin array (10nl slotted pins, V&P Scientific, San Diego, CA). Following an incubation step of 15 min at room temperature, 1ul of Ub-Rho substrate (150nM final concentration) is added to initiate the reaction. The plates are immediately centrifuged at 1000 rpm for 15 seconds, and subsequently transferred to a ViewLux high-throughput CCD imager (PerkinElmer) wherein kinetic measurements of fluorescence are acquired using 480 nm excitation/540 nm emission filter set (6 reads every 60 seconds, see Table 1). All reagents are diluted in an assay buffer consisting of 50mM HEPES (pH 7.8), 0.5mM EDTA, 0.1 mg/ml BSA, 1mM TCEP, and 0.01% Tween-20.
With `COc1ccccc1-c1ncc(C)c(NCc2ccc(-c3cccnc3)cc2)n1`, the Potency is 0.764 µM (active).

Turning to `Cc1ccccc1-c1nc(NCc2ccc(-c3cccnc3)cc2)c2ccccc2n1`, the Potency was 0.482 µM (active).

As to `CC(C)(Sc1ccc(CCN(CCCCC2CCCCC2)C(=O)NC2CCCCC2)cc1)C(=O)O`, the Potency is 24.1 µM (active).

Take `CC(C)c1ccccc1-c1ncc(F)c(NCC2CCN(c3cccnc3)CC2)n1`: the Potency was 0.0961 µM (active).

Consider `CC(C)c1ccccc1-c1ncc(F)c(NCC2CCN(c3cnccn3)C2)n1` (stereo not given), for which the Potency was 4.29 µM (active).

For the compound `Cc1cnc(-c2ccccc2CO)nc1NCC1CCN(c2cccnc2)CC1`, the Potency is 7.64 µM (active).

With `Cc1cnc(-c2ccccc2C(C)O)nc1NCc1ccc(-c2cccnc2)cc1` (stereo not given), the Potency was 1.36 µM (active).

For the compound `Cc1cnc(-c2ccccc2C(F)(F)F)nc1NCc1ccc(-c2cccnc2)cc1`, the Potency was 0.271 µM (active).

Turning to `Cc1cc(NCc2ccc(-c3cccnc3)cc2)nc(-c2ccccc2C(C)C)n1`, the Potency is 0.482 µM (active).

On to `FC(F)(F)c1ccc(-c2nc(NCc3ccc(-c4ccnc(C(F)(F)F)c4)cc3)c3ccccc3n2)cc1`, for which the “activity change, negative = inhibition” value is -12.9%.

With `FC(F)(F)c1ccccc1-c1nccc(NCc2ccc(-c3cccnc3)cc2)n1`, the Potency is 0.541 µM (active).

In the case of `Brc1ccccc1-c1nc(NCc2ccc(-c3cccnc3)cc2)c2ccccc2n1`, the Potency is 0.961 µM (active).

On to `Cc1cnc(-c2ccccc2C(C)C)nc1NCc1ccc(-c2nn[nH]n2)cc1`, for which the Potency is 3.83 µM (active).

Consider `c1ccc(-c2nc(NCc3ccc(-c4cccnc4)cc3)c3ccccc3n2)cc1`, for which the Potency is 13.6 µM (active).

On to `FC(F)(F)c1ccc(-c2ccc(CNc3nc(-c4ccccc4C(F)(F)F)nc4ccccc34)cc2)cn1`, for which the Potency was 4.29 µM (active).

For the compound `CC(C)c1ccccc1-c1nccc(NCc2ccc(-c3ccnc(C(F)(F)F)c3)cc2)n1`, the Potency was 0.764 µM (active).

Take `N#Cc1cccc(-c2ccc(CNc3nc(-c4ccccc4C(F)(F)F)nc4ccccc34)cc2)c1`: the Potency is 2.71 µM (active).

Consider `FC(F)c1ccccc1-c1nc(NCc2ccc(-c3cccnc3)cc2)c2ccccc2n1`, for which the Potency was 1.36 µM (active).

Regarding `CC(C)c1ccccc1-c1nc2c(c(NCc3ccc(-c4cccnc4)cc3)n1)CCC2`, the Potency is 0.136 µM (active).

With `CSc1cnc(-c2ccccc2C(C)C)nc1NCc1ccc(-c2cccnc2)cc1`, the Potency is 0.0857 µM (active).

Take `Cc1ccc(-c2ccc(CNc3nc(-c4ccccc4C(C)C)nc4ccccc34)cc2)cn1`: the Potency is 0.136 µM (active).

Consider `CC(C)c1ccccc1-c1nc(NCc2ccc(-c3cccnc3)cc2)c2sccc2n1`, for which the Potency is 0.121 µM (active).

Regarding `Fc1cc(Cl)cc(-c2ccc(CNc3nc(-c4ccccc4C(F)(F)F)nc4ccccc34)cc2)c1`, the Potency was 2.41 µM (active).

Take `Cc1cccc(CNc2nc(-c3ccccc3C(C)C)ncc2C)c1`: the Potency was 0.136 µM (active).

For `CC(C)c1ccccc1-c1nc2c(c(NCc3ccc(-c4cccnc4)cc3)n1)CNC2`, the Potency was 1.52 µM (active).

Take `Clc1ccccc1-c1nc(NCc2ccc(-c3cccnc3)cc2)c2ccccc2n1`: the Potency was 0.857 µM (active).

As to `Cc1cnc(-c2ccccc2C(C)C)nc1NCc1ccc(-c2cccnc2)cc1`, the Potency was 0.0681 µM (active).

As to `Cc1ccc(-c2ccc(CN(C)c3nc(-c4ccccc4C(C)C)ncc3C)cc2)cn1`, the Potency is 0.541 µM (active).

Regarding `CC(C)c1ccccc1-c1ncc(F)c(NCc2ccc(-c3ccn[nH]3)cc2)n1`, the Potency is 0.152 µM (active).

As for `O=[N+]([O-])c1ccccc1-c1nc(NCc2ccc(-c3cccnc3)cc2)c2ccccc2n1`, the Potency was 4.29 µM (active).

Take `CC(C)c1ccccc1-c1ncc(F)c(NCc2ccc(-c3cccnc3)s2)n1`: the Potency is 0.242 µM (active).

Take `CN(Cc1ccc(-c2ccccc2)cc1)c1nc(-c2ccccc2C(F)(F)F)nc2ccccc12`: the Potency is 4.29 µM (active).

Turning to `Cc1cnc(-c2ccccc2CO)nc1NCc1ccc(-c2cccnc2)cc1`, the Potency is 8.57 µM (active).

Consider `CC(C)c1ccccc1-c1nccc(NCc2ccc(-c3cccnc3)cc2)n1`, for which the Potency was 0.121 µM (active).

For the compound `FC(F)(F)c1cccc(-c2nc(NCc3ccc(-c4ccnc(C(F)(F)F)c4)cc3)c3ccccc3n2)c1`, the “activity change, negative = inhibition” value was -0.42%.

Regarding `Cc1cnc(-c2ccccc2C2CC2)nc1NCc1ccc(-c2cccnc2)cc1`, the Potency is 0.341 µM (active).

As to `N#Cc1ccc(-c2nc(NCc3ccc(-c4ccnc(C(F)(F)F)c4)cc3)c3ccccc3n2)cc1`, the “activity change, negative = inhibition” value is -19.2%.

On to `CC(C)c1ccccc1-c1ncc(N)c(NCc2ccc(-c3cccnc3)cc2)n1`, for which the Potency is 0.271 µM (active).

Consider `CC(C)c1ccccc1-c1ncc(F)c(NC(C)(C)c2ccc(-n3ccnn3)cc2)n1`, for which the Potency was 4.82 µM (active).

As for `Cc1nc(NCc2ccc(-c3cccnc3)cc2)c2ccccc2n1`, the “activity change, negative = inhibition” value was -15.4%.

The values above are taken from PubChem BioAssay AID651605 (National Center for Advancing Translational Sciences (NCATS), 2012).
